Screens as filed in PubChem.
Compounds with a hit are over-represented: about 10% of the library has one in this group of screens.
JMJD2A Tudor: JMJD2A Tudor domain (human) inhibition. 390,000 compounds, 4.4% hits. Potency, µM (highest dose often 114 µM), for inactives: at the top dose activity change, negative = inhibition, actives largely listed as inhibitors. O75164. AlphaScreen JMJD2A-Tudor / H3K4me3 peptide binding. AID 504339; note: % is set by controls: 0 for no effect and ±100 for the full control effect; nearly all actives have a fitted effect of over 50% in size
GLS inhibitor: blocks human kidney-isoform glutaminase activity; AID 624170; Potency, µM (highest dose often 45.5 µM), for inactives: at the highest dose activity change, negative = inhibition, most hits filed as inhibitors; 410,000 compounds, 0.21% hits; O94925; GLS enzymatic activity, qHTS titration; note: % is set by controls: 0 for no effect and ±100 for the full control effect
Target sequence (O94925 whole entry, looked up, canonical isoform): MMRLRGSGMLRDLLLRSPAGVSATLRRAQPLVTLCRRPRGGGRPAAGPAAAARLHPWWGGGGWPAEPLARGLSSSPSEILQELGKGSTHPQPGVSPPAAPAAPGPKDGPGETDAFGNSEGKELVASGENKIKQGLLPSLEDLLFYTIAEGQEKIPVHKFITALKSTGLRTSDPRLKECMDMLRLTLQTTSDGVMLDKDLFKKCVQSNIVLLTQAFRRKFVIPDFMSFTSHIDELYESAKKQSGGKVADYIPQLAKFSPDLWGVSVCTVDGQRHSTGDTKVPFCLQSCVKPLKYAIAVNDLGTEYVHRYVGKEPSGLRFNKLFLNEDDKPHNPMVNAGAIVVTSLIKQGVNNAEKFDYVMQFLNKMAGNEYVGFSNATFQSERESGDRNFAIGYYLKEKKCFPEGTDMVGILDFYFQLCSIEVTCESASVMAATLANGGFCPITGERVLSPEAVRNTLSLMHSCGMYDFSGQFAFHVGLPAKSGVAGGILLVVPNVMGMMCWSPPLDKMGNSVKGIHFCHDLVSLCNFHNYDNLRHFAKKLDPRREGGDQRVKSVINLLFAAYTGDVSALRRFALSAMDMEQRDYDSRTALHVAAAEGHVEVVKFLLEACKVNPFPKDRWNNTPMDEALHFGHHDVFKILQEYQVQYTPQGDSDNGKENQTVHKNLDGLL
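Coupled fluorescence readout: glutamate oxidase/HRP/Amplex Red detect glutamate formed by hKGA from L-glutamine (1 mM solution added). Buffer 45 mM KH2PO4 pH 8.2, 0.02% Tween-20; reads at t0 and 30 min RT.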
BAZ2B block: blocks human BAZ2B. Potency, µM (highest dose often 114 µM), for the others: top-dose activity change, negative = inhibition, hits mostly inhibitors. Q9UIF8. AID 504333. AlphaScreen BAZ2B-H3K14Ac peptide displacement. 360,000 compounds, 4.4% hits; note: % is set by controls: 0 for no effect and ±100 for the full control effect; nearly all actives have a fitted effect of over 60% in size
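Compounds, titrated to a top concentration of 110 uM, were incubated 30 min at room temperature with preformed BAZ2B/acetyl-K14 H3 peptide complex (50 nM each). Proximity signal was measured by AlphaScreen after 20 min with beads.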
G9a inh: G9a (human) methyltransferase inhibition; Q96KQ7; G9a H3K9 monomethylation, AlphaScreen, 2 h; Potency, µM (doses to about 102 µM), without a hit: top-dose activity, negative = inhibition, usual class: inhibitors; 350,000 compounds, 8.8% hits; note: % is set by controls: 0 for no effect and ±100 for the full control effect; nearly all actives have a fitted effect of over 75% in size
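Methyltransferase reactions run at room temperature for 2 h (20 nM enzyme, 500 nM biotin-H3K9 peptide, 20 uM SAM) after a 15 min compound preincubation; product detected by AlphaScreen beads and anti-H3K9me1 antibody.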
HP1b binding inh: inhibitors of HP1-beta chromodomain binding to methylated histone tails. AID 540317. Potency, µM (doses to about 114 µM), without a hit: top-dose activity change, negative = inhibition, hits mostly inhibitors. AlphaScreen HP1-beta / biotin-H3K9me3 peptide binding. P83916. 390,000 compounds, 0.56% hits; note: nearly all actives have a fitted effect of over 70% in size
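AlphaScreen: HP1-beta (50 nM) preformed 30 min with biotin-H3(1-18)K9me3 peptide (50 nM) in PBS pH 7.4, 0.01% Tween-20. Compound added for 30 min at RT, then streptavidin donor/nickel chelate acceptor beads (10 ug/mL) for 30 min.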
Starred values were filed as active, the others as inactive; ? = inconclusive; . = not tested or not shown; ! = not confirmed by another sample; [ ] = another dose, or the depositor's remark. Calls come from the whole dose curve; as a rule, active = well fitted curve in the direction sought with a large enough effect; inconclusive = small, poorly fitted or top-dose-only effect, or another doubt; inactive = no such curve, though single readings can be large; an effect the other way counts as inactive or inconclusive. Potency is the fitted concentration of half-maximal effect.

SMILES | JMJD2A Tudor | GLS inhibitor | BAZ2B block | G9a inh | HP1b binding inh
N#CC1=C(N)C(C#N)(C#N)C(c2cccnc2)C2CC(c3ccccc3)CC=C12 (stereo not drawn) | -8% | 3% | -37% | . | 40%
O=C(O)COc1ccccc1/C=N/NC(=O)CSc1nc2ccccc2s1 | -6% | 3% | 2% | 71µM* | 31%
CC1=C(C(=O)O)N2C(=O)C(NC(=O)c3nn(C)cc3Cl)C2SC1 (stereo not drawn) | -16%[11.4 µM] | -7% | -11% | ? | 2%
COc1ccc2c(c1)CN(C)S(=O)(=O)c1ccccc1-2 | -12% | 2% | . | . | 36%
NS(=O)(=O)c1ccc(NC(=S)NCC2CCCO2)cc1 (stereo not drawn) | -12% | -13% | -4% | 11µM* | ?
COc1ccc(NC(=S)N2CCCN(Cc3cccc(Cl)c3)C2)cc1 | ? | 17% | ? | 12%[59 µM] | 4%
O=C(O)c1ccc(Oc2ccc(S(=O)(=O)c3ccc(C(=O)O)c(C(=O)O)c3)cc2)cc1 | ? | -2% | ? | 50µM* | 16%
CN1/C(=C\C=C2/SC(=S)N(CC(=O)O)C2=O)C(C)(C)c2ccccc21 | ? | -23% | 28µM* | 18µM* | 35µM*
COc1ccc(S(=O)(=O)Nc2cc3c(cc2NCc2ccccc2)n(C)c(=O)n3C)cc1 | 50µM* | 60% | 45µM* | 16µM* | 2%
Cc1ccc(C(=O)CSc2nc3cc(S(=O)(=O)N4CCOCC4)ccc3o2)cc1 | -13% | -4% | 2% | 32µM* | 5%
CCOc1ccc(-n2c(C)nc3cc(C(=O)NC4CCCC4)ccc32)cc1 | -13% | -2% | -3% | ? | 34%
CC(=O)N1CCc2c(sc3c2c(=O)n(CCc2ccccc2)c(=O)n3Cc2ccc(F)cc2)C1 | -31% | -4% | -31% | -44%[59 µM] | 5%
Cc1ccc(-c2nc3cnccn3c2Nc2c(C)cccc2C)o1 | ? | 9% | 13% | 45µM* | ?
COCCSc1nnc(NC(=O)C2CCCO2)s1 (stereo not drawn) | -6% | 14% | 12% | -6% | 24%
CC(=O)c1ccc2noc(-c3ccc(F)cc3)c2c1 | -2% | 2% | -6% | -40% | 32%
Cc1ccc(F)cc1NC(=O)COC(=O)c1ccc(S(C)(=O)=O)c([N+](=O)[O-])c1 | -13% | . | . | . | 27%
Cc1ccc(Nc2ccc(S(=O)(=O)N3CCOCC3)cc2[N+](=O)[O-])cc1C | ? | -4% | 11µM* | ? | ?
CCCCc1ccc(S(=O)(=O)NNC(=S)NCc2ccco2)cc1 | -24% | 12% | -11% | -8%[59 µM] | 11%
CCC1(CC)NC(=O)N(CC(=O)Nc2sc3c(c2C(N)=O)CCC3)C1=O | ? | 2% | 50µM* | -2%[12.7 µM] | 5%
CS(=O)(=O)c1ccc(C(=O)Nc2cc(S(C)(=O)=O)ccc2Cl)cc1 | -12% | 0% | 0% | 45µM* | 11%
C[C@@H]1CN([C@@H](C)CO)C(=O)c2ccccc2-c2ccccc2CO[C@@H]1CN(C)S(=O)(=O)c1ccc(C(F)(F)F)cc1 | . | -6% | . | . | .
CCC(=O)Nc1ccc(C(=O)NNC(=O)C2CCCCC2)cc1 | -8% | -3% | -2% | 45µM* | 49%
Cc1cc(NCCCn2ccnc2)n2ncc(-c3ccc(Cl)cc3)c2n1 | ? | 19% | ? | 37%[59 µM] | -2%
CCCS(=O)(=O)NC(=O)C1(C)CCN(C(=O)c2ccc(C(F)(F)F)nc2C)C1 (stereo not drawn) | . | 5% | . | . | .
COCCCn1c(C23CC4CC(CC(C4)C2)C3)n[nH]c1=S | 7.9µM* | ? | 4% | . | 6%
